Results filed as inconclusive are left out. Calls of active or inactive are those of the source. Rule for the calls: active = hit-call score of the fitted dose curve at least 0.9, where 1 is the maximum; inconclusive = response in the unintended direction; inactive = score below 0.9.
system: zebrafish Peroxisome Proliferator-activated Receptor alpha (PPARa), gene 563298; assay: ATG_zfPPARa_EcoTox2: Attagene TRANS-FACTORIAL EcoTox-2 HepG2 Assay for zebrafish Peroxisome Proliferator-activated Receptor alpha (PPARa)
Protocol: ATG_EcoTox2 is a cell-based, multiplexed assay created by modifying the existing Attagene TRANS-FACTORIAL system to include a panel of nuclear receptors from some or all the following species: human (Homo sapiens), african clawed frog (Xenopus laevis), rainbow trout (Oncorhynchus mykiss), japanese medaka (Oryzias latipes), and zebrafish (Danio rerio). The ECOTOX2-FACTORIAL format uses HepG2, a human liver cell line, with measurements taken at 24 hours after chemical dosing in a 24-well plate. ATG_zfPPARa_EcoTox2 is one of 29 assay components calculated in the ATG_EcoTox2 assay. It is designed to make measurements of mRNA induction, a form of inducible reporter, as detected with fluorescence intensity signals by Reverse transcription polymerase chain reaction (RT-PCR) and Capillary electrophoresis technology.The assay endpoint ATG_zfPPARa_EcoTox2 was analyzed in the positive analysis fitting direction relative to DMSO as the negative control and baseline of activity. Using a type of inducible reporter, measures of mRNA for gain-of-signal activity can be used to understand the reporter gene at the transcription factor-level as they relate to the gene PPARa. Furthermore, this assay endpoint can be referred to as a primary readout, because this assay has produced multiple assay endpoints where this one serves a reporter gene function. To generalize the intended target to other relatable targets, this assay endpoint is annotated to the nuclear receptor intended target family, where the subfamily is non-steroidal.
Human liver HepG2 cells are transiently transfected with multiple reporter transcription units (MRTUs) in 6-well plates using FuGene 6 reagent (Roche; 3 ml FuGene/1 mg DNA). The MRTU constructs are regulated by a cis-regulating element (promoter). Each RTU expresses a GAL4-UAS that regulates the transcription of a nearby target reporter gene sequence. A major difference between the CIS and TRANS system is that in CIS activities of endogenous TFs are measured, whereas the TRANS assay evaluates changes in activities of exogenous, chimeric NR-Gal4 proteins. […] At the end of 24 hour incubation, total RNA was isolated using TriZol reagent (Invitrogen). The isolated RNA is then reverse-transcribed using oligo(dT) primer and Mo-MLV reverse transcriptase (Invitrogen) with DNAse I (Ambion) treatment for 30 min. The one-tenth of the produced cDNA was amplified by PCR using Taq DNA polymerase (Invitrogen) and two reporter sequence-specific primers. The PCR products were fluorescently labeled by primer extension with 6-arboxyfluorescein (6-FAM) 5'-labeled reporter sequence-specific primer (2 min at 95 C, 20 s at 68 C and 10 min at 72 C) and these products were digested with 5U of HpaI (New England Biolabs) for 2h at 37 C. The fragments were purified using Qiaquick PCR columns (Qiagen), analyzed on an ABI 3130xL genetic analyzer (Applied Biosystems) with peak positions identified by using a set of X-rhodamine (ROX)-labeled MapMarker1000 molecular weight standards (BioVentures). The raw capillary electrophoresis data was processed using Attagraph software (Attagene).

| Structure (SMILES) | outcome | AC50 |
| --- | --- | --- |
| O=P(Oc1ccccc1)(Oc1ccccc1)Oc1ccccc1 | inactive | – |
| [Cl][Sn]([c]1ccccc1)([c]1ccccc1)[c]1ccccc1 | inactive | – |
| CCCCOCN(C(=O)CCl)c1c(CC)cccc1CC | inactive | – |
| O=C(O)C(F)(F)C(F)(F)C(F)(F)C(F)(F)C(F)(F)C(F)(F)C(F)(F)F | – | 52.7 µM (active) |
| O=S(=O)(O)C(F)(F)C(F)(F)C(F)(F)C(F)(F)C(F)(F)C(F)(F)F | inactive | – |
